Only some compounds are listed: those with a hit (about 2.3% of all), similar ones and a draw of the others.
TMEM16A act: TMEM16A chloride channel activators or potentiators, primary screen, cell-based, HTS; HEK293 TMEM16A/YFP-H148Q/I152L, iodide quench fluorescence; hits give low values; hit rate 0.3% among 340,000; B-score at 10 µM; Anoctamin-1 (Mus musculus), Q8BHY3;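 active = fluorescence-ratio B-score plate-corrected deviation score at least 3 library SD below zero, with starting fluorescence score within 5 deviations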;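 also: channel opened by trigger with iodide after compound preincubation; score built on the fluorescence ratio of max minus min over baseline; more negative score means more quench and so TMEM16A activation or potentiation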
TMEM16A inh: TMEM16A chloride channel inhibitors, primary screen, cell-based, HTS; Anoctamin-1 (Mus musculus), Q8BHY3; normalized B-score (activity score, 25-100; higher = stronger inhibition) at 10 µM; hit rate 1.2% among 310,000; HEK293 TMEM16A/YFP iodide influx fluorescence, ionomycin;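 active = ratio plate-corrected score three or more library SD toward inhibition, starting fluorescence score within five deviations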;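 also: score derived from kinetic fluorescence span divided by baseline fluorescence per well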
CHT inh: inhibitors of human choline transporter CHT. High affinity choline transporter 1 (Homo sapiens), Q9GZV3. AID 488975, 2010. B-score at 10 µM. CHT-expressing cells, membrane potential dye, choline response; hits give low values. hit rate 0.86% among 310,000;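 active = B-score over 3 SD under the library average, and starting fluorescence ratio not unusually high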;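 also: choline stimulus applied at its EC90 after an EC20 pre-addition; B-score computed on integrated fluorescence ratio after choline addition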
CHT PAM: CHT positive allosteric modulators, primary screen, cell-based, membrane potential dye, choline EC20; High affinity choline transporter 1 (Homo sapiens), Q9GZV3; CHT-expressing cells; hits give high values; LV-AA mutant CHT in HEK293 cells; B-score at 10 µM; hit rate 0.49% among 310,000;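 active = initial fluorescence not abnormally high and integrated response B-score, plate-corrected, over 3 SD above library mean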
CHT block conf: CHT inhibitors, confirmation, cell-based, membrane potential dye, duplicate | shares compounds with CHT inh | CHT-expressing cells, choline membrane potential dye; LV-to-AA substituted CHT, HEK293 cells | CHT activity remaining % of control (hits give low values), % at 10 µM | hit rate 70% among 2,400;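 active = choline transporter activity left, mean of duplicates at 10 µM, below buffer-only control mean minus 3 SD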;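 also: depolarization triggered by choline at its EC90 following an EC20 pre-addition; 0% = hemicholinium-3 full block and 100% = buffer-only control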
HEK293 MPD ctr: membrane potential effects in parental HEK293, counter-screen for CHT inhibitor project, cell-based, membrane potential dye | hit rate 4% among 2,400 | shares compounds with CHT inh | choline response; active = decrease or increase beyond buffer ±3SD | membrane potential ratio readout (active if shifted either direction beyond buffer ±3SD; no single direction) at 10 µM;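 also: parental cells lack the transporter so any hit is non-specific; ratio is peak minus trough fluorescence over baseline after EC90 choline challenge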
TMEM16A reconf: TMEM16A chloride channel inhibitors, confirmation, cell-based, re-confirmation. inhibition, % at 10 µM. AID 652189, 2013. HEK293 TMEM16A/YFP-H148Q, iodide quench fluorescence; ionomycin added to raise cell calcium. hit rate 39% among 2,300. shares compounds with TMEM16A inh;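 active = mean duplicate percent inhibition, scaled so buffer wells are 0 and the reference blocker 100, over three buffer SD above buffer mean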
HEK293 Ca mobil: calcium mobilization in TMEM16A/YFP HEK293 cells, confirmation, counter-screen for TMEM16A inhibitor project | shares compounds with TMEM16A inh | Fluo4 calcium mobilization | calcium response (% of ionomycin), % at 10 µM | hit rate 2% among 2,300 | AID 652231, 2013;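 active = duplicate-averaged calcium signal over 20% of the ionomycin maximum, relative to buffer baseline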;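 also: each well's signal is peak minus trough fluorescence divided by its pre-addition baseline; 0% = buffer wells and 100% = ionomycin wells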
Parental YFP cnt: iodide YFP quench changes in parental YFP-HEK293, counter-screen for TMEM16A inhibitor project, cell-based; shares compounds with TMEM16A inh; ionomycin; YFP ratio F(max-min)/F0 at 10 µM; 2,300 tested, under 10 active;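 active = yellow fluorescent protein signal ratio exceeding the buffer control mean by over 5 SD of those controls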;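 also: ratio is mean of duplicate wells from kinetic YFP trace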
ClC-1 inh: ClC-1 chloride channel inhibition, selectivity assay for TMEM16A inhibitor project, cell-based, voltage-dependent ClC-1; CHO ClC-1-YFP, iodide influx fluorescence quench; iodide control reads 0, buffer control 100; ratio percent, % at 10 µM; 2,300 tested, under 10 active; shares compounds with TMEM16A inh;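 active = duplicate-mean ratio percent above the mean of iodide-only control wells, which defines zero, plus 5 of their SD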;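 also: higher percent means stronger block of ClC-1 iodide influx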
Target sequence (P35524 whole entry, looked up): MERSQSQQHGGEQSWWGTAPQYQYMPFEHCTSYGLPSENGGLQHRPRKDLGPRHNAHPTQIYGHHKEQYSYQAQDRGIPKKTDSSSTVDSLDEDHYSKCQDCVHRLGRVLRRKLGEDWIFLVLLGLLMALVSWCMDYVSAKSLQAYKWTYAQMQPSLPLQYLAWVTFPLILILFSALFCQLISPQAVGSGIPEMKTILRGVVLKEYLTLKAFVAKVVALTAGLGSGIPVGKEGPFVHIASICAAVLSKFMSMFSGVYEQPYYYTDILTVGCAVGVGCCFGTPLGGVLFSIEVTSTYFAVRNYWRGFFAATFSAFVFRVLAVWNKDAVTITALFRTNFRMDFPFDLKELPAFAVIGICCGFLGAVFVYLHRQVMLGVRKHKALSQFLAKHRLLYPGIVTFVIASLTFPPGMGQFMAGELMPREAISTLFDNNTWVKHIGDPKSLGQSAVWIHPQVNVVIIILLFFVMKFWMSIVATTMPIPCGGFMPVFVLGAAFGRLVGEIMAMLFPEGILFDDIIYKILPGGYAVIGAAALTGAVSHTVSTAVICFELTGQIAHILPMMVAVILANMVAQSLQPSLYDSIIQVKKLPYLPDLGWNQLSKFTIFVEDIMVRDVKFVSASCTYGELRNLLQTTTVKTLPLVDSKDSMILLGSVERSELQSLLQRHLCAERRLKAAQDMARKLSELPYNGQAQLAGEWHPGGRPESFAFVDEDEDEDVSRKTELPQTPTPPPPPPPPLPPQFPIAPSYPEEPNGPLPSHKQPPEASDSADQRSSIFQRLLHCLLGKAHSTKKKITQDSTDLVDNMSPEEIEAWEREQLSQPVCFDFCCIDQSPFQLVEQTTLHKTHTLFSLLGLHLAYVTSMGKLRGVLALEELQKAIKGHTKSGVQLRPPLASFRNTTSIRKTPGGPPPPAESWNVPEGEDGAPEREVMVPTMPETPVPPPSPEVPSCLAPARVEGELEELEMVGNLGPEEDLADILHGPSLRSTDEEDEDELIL
* marks the source's active call; other numbers are inactive results; i = inactive; . = no result shown.

SMILES | TMEM16A act | TMEM16A inh | CHT inh | CHT PAM | CHT block conf | HEK293 MPD ctr | TMEM16A reconf | HEK293 Ca mobil | Parental YFP cnt | ClC-1 inh
O=S(=O)(Nc1nc(-c2ccccc2)cs1)c1cccc(C(F)(F)F)c1 | i | 100* | -7.7* | i | 51%* | i | 25%* | i | -1 | -20
COc1ccc(C(=O)/C(C#N)=N/Nc2ccccc2[N+](=O)[O-])cc1 | i | i | i | i | . | . | . | . | . | .
O=C(CCc1ccccc1)N=C1SC2CS(=O)(=O)CC2N1c1cccc(F)c1 (stereo not given) | i | i | i | i | . | . | . | . | . | .
COc1cc(NC(=O)c2ccc(Cl)cc2)c2ncccc2c1 | i | i | i | i | . | . | . | . | . | .
CCCCCCCn1c(=N)n(CC(O)c2ccco2)c2ccccc21 (stereo not given) | i | i | i | i | . | . | . | . | . | .
O=C(Nc1cccc(F)c1)C1CCCN(C(=O)c2ccc(Cl)cc2)C1 (stereo not given) | i | . | . | . | . | . | . | . | . | .
O=c1cc(-c2ccccc2)nc2c(-c3ccccc3)c(C(F)(F)F)[nH]n12 | i | 100* | -5.7* | i | 69%* | i | 58%* | i | -0.97 | -10
CCOc1ccc(NS(=O)(=O)c2ccc(C(=O)N(C)CC(=O)Nc3ccc(C)cc3)cc2)cc1 | i | i | i | i | . | . | . | . | . | .
COc1ccc(S(=O)(=O)Nc2c(C(=O)O)[nH]c3ccccc23)cc1 | i | i | i | i | . | . | . | . | . | .
O=S(=O)(NCCNc1ncc(C(F)(F)F)cc1Cl)C(F)(F)F | i | 100* | -9.6* | i | 42%* | i | 35%* | i | -1.1 | -13
CCN(CC)S(=O)(=O)c1ccc(C)c(NC(=O)CNc2cccc(S(=O)(=O)N3CCCC3)c2)c1 | i | i | i | i | . | . | . | . | . | .
O=C(O)c1cc2cc(Cl)ccc2oc1=O | i | i | i | i | . | . | . | . | . | .
CCc1nnc(NC(=O)CSc2nnc(-c3ccccc3OC)n2-c2ccccc2)s1 | i | 25* | -5.5* | i | 41%* | i | i | i | -1.1 | -10
Cn1c(SCc2nc(-c3ccccc3)no2)nnc1-c1ccco1 | . | i | i | i | . | . | . | . | . | .
COC(=O)c1ccc(O)c(Sc2cc(C(=O)OC)ccc2O)c1 | i | 100* | -5.3* | i | i | i | 19%* | i | -1.2 | -4
COc1cccc(CN(C)C(=O)c2cc(COc3ccc4ncccc4c3)on2)c1 | i | 25* | -6* | i | i | i | 38%* | i | -0.98 | -34
CC(=O)c1ccccc1NC(=O)c1ccc(OCc2c(C)noc2C)cc1 | i | . | . | . | . | . | . | . | . | .
CCOc1ccccc1C(=O)Nc1ccc2c(c1)C(=O)NC2=O | i | i | i | i | . | . | . | . | . | .
CCOc1cc(CNCCc2ccc(S(N)(=O)=O)cc2)ccc1OCc1ccccc1 | i | i | i | i | . | . | . | . | . | .
N#CC(C#N)=c1ccc2c(c1)N1C3=C(CCCC3)CC3CCCCC31N=2 (stereo not given) | i | 25* | -11* | i | 62%* | i | i | i | -0.85 | -1
Cc1cc(Cl)ccc1OCC(=O)Nc1cccnc1 | i | i | i | i | . | . | . | . | . | .
O=C(Nc1cc(S(=O)(=O)N2CCCCC2)ccc1O)c1ccccc1NS(=O)(=O)c1ccc(F)c(F)c1 | i | 25* | -9.4* | i | 28%* | i | 50%* | i | -0.8 | -10
Cc1cccc(C(=O)Nc2sc(-c3ccccc3)cc2C(=O)O)c1 | i | 25* | -6.3* | i | 53%* | i | i | i | -0.85 | 0
CCCn1c(N)c(C(=O)COC(=O)/C=C/c2ccc(OC(F)F)c(OC)c2)c(=O)[nH]c1=O | i | . | . | . | . | . | . | . | . | .
Cc1ccc(CNC(=O)c2ccccc2NS(=O)(=O)c2ccc(Cl)nc2)cc1 | i | 100* | -5.7* | i | 54%* | i | 18%* | i | -1.1 | -26
SMILES | TMEM16A act | TMEM16A inh | CHT inh | CHT PAM | CHT block conf | HEK293 MPD ctr | TMEM16A reconf | HEK293 Ca mobil | Parental YFP cnt | ClC-1 inh
O=c1c2cc(Br)ccc2nc(-c2ccc(Cl)cc2)n1O | i | 25* | -6.1* | i | 41%* | i | 39%* | 110%* | -0.87 | -6
CCC(C)COC(=O)C(C#N)c1nc2ccccc2nc1N1CCCCC1 (stereo not given) | i | i | i | i | . | . | . | . | . | .
COc1cccc(OC)c1-c1nn2c(-c3ccccc3Cl)nnc2s1 | i | i | i | i | . | . | i | i | -1 | -10
Cc1ccccc1C(=O)NNC(=S)NC(=O)COc1ccccc1 | i | 25* | -8* | i | 33%* | i | 34%* | 80%* | -1 | 0
CC(c1ccco1)N(C(=O)c1ccccc1NS(=O)(=O)c1ccc(Cl)c([N+](=O)[O-])c1)c1ccccn1 (stereo not given) | i | 100* | -7.8* | i | 66%* | i | 26%* | i | -0.91 | -22
O=C(COc1ccc(Br)cc1)NNC(=O)c1ccc(-n2cncn2)c([N+](=O)[O-])c1 | i | . | . | . | . | . | . | . | . | .
CCNC(=O)C1CC(=O)N(c2ccc(Br)cc2)C1 (stereo not given) | i | i | i | i | . | . | i | i | -0.97 | -4
O=C(O)c1ccc(N=Cc2c(O)ccc3ccccc23)cc1 | i | i | i | i | . | . | . | . | . | .
COc1ccc(OCCSc2nnc(C)n2-c2ccccc2)cc1 | i | 100* | -5* | i | i | i | i | i | -0.94 | -5
CC(C)c1ccc2c(c1)C1(NN=C(c3ccccc3)S1)C(=O)N2 (stereo not given) | i | 25* | -6.6* | i | 56%* | i | 29%* | i | -0.86 | -8
CCCc1cc(C(=O)NNC(=S)NCc2ccccc2)cs1 | i | 100* | -8.2* | i | 54%* | i | i | i | -1.1 | 0
